Compounds with a hit are over-represented: about 5.1% of the library has one in this group of screens.
S1P4 antag: S1P4 receptor antagonists, primary screen, cell-based; Sphingosine 1-phosphate receptor 4 (Homo sapiens), O95977; S1P4-expressing cells, antagonist mode, reporter read-out; inhibition, % at 4.98 µM; 220,000 compounds, 0.26% hits; in the data active = inhibition above about 29%
Target sequence (O95977 whole entry, looked up): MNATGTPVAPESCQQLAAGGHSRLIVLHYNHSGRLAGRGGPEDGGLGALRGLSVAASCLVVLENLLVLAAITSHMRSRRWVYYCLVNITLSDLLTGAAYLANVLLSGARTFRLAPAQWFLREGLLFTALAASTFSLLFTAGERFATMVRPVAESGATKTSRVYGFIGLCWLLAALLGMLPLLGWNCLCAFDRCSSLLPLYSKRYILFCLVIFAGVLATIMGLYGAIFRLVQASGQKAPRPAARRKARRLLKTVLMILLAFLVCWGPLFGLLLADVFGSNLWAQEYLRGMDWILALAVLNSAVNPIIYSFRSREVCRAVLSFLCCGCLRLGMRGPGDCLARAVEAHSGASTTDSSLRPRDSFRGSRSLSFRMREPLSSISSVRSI
S1P3 antag: S1P3 receptor antagonists, primary screen, cell-based. 170,000 compounds, 0.27% hits. inhibition, % at 4.98 µM. Sphingosine 1-phosphate receptor 3 (Homo sapiens), Q99500. CHO S1P3 NFAT-BLA reporter, FRET fluorescence, antagonist mode;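 active = inhibition above the plate cutoff, the mean inhibition of test wells on that plate plus 3 SD, cut at about 28% in these data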;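 also: cells challenged with S1P at its EC80 of 0.8 µM; blue over green emission ratio from cleaved BLA substrate after 4 h stimulation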
S1P4 agonist: S1P4 receptor agonists, primary screen, cell-based | activation, % at 4.98 µM | Sphingosine 1-phosphate receptor 4 (Homo sapiens), O95977 | 220,000 compounds, 0.35% hits | S1P4-expressing cell line, agonist reporter assay; in the data active = activation above about 11%
RAM inhibit: inhibitors of the yeast RAM network, primary screen, dse1pr::URA3 reporter, 5-FOA selection; S. cerevisiae dse1pr::URA3 reporter, 5-FOA growth OD615, 2 d; analog-sensitive cbk1-as2 kinase mutant strain; inhibition, % at 50 µM; 190,000 compounds, 1.8% hits;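 active = inhibition above a set limit, 3 SD over mean compound inhibition, cut at about 8.4% in these data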;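 also: inhibition rescues growth on 5-FOA so higher OD means more RAM inhibition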
KCC2 mod: KCC2 cotransporter modulators, thallium flux, primary screen, cell-based, HEK293 KCC2, FluoZin-2 fluorescence, MLSMR. KCC2 cells, thallium flux FluoZin-2 fluorescence. AID 1456, 2008. B-score of Tl+ flux slope (higher = more flux/activation; lower = inhibition) at 10 µM. 190,000 compounds, 2.2% hits;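 active = thallium flux slope and its plate-corrected score both differing from the plate sample mean at a set confidence after two filtering rounds, in either direction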;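 also: slope of fluorescence scaled to starting intensity during 10 to 20 s after thallium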
ROMK primary: ROMK potassium channel modulators, primary screen, cell-based, thallium flux, MLSMR library; ATP-sensitive inward rectifier potassium channel 1 (Homo sapiens), P48048; B-score at 10 µM; Tet-inducible ROMK, thallium flux fluorescence; actives lie on both sides; 130,000 compounds, 2% hits;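 active = signal ratio slope over the read window, or its plate-corrected B-score, at least 3 SD from the plate mean, either direction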;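 also: B-score of the F/F0 ratio slope over 7 to 12 s after thallium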
Target sequence (P48048 whole entry, looked up): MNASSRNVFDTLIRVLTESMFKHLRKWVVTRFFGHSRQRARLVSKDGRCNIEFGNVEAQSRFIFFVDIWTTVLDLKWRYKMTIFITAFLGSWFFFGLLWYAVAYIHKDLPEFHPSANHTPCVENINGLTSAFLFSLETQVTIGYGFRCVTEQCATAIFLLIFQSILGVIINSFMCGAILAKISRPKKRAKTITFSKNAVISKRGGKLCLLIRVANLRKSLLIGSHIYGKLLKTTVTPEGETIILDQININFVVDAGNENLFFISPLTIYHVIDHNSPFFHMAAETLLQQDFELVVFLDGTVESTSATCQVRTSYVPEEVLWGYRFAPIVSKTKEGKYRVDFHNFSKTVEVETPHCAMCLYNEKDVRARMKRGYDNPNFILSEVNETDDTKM
KCC2 secondary: KCC2 modulators in sodium-free buffer, confirmation, cell-based, HEK293 KCC2, thallium flux, secondary assay; 3,700 compounds, 15% hits; normalised thallium flux (F/F0 slope) at 10 µM; shares compounds with KCC2 mod; AID 1713, 2009; FluoZin2 fluorescence; hits give high values;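 active = thallium flux slope above the same plate's solvent-only control mean plus 3 SD; inconclusive = the two replicate wells disagree; inactive = no significant difference from solvent-only control wells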
KCC2 bumet counter: thallium flux persisting under bumetanide in KCC2 cells, confirmation, counter-screen for KCC2 modulator project, cell-based, HEK293 KCC2, FluoZin2, secondary assay 3; shares compounds with KCC2 mod; HEK293-KCC2 + bumetanide/ouabain; hits give high values; normalized thallium flux at 10 µM; 3,700 compounds, 49% hits; AID 1714, 2009;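 active = thallium entry rate above the same plate's blocked-transporter control wells by more than 3 SD; inconclusive = the two repeat wells disagree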;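 also: raw slope of fluorescence over initial fluorescence between 10 and 20 s after thallium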
KCC2 sec2: KCC2 modulators without ouabain present, confirmation, cell-based, HEK293 KCC2, thallium flux, FluoZin2, secondary assay 2 | shares compounds with KCC2 mod | thallium flux FluoZin2 fluorescence; actives lie on both sides; F/F0 rise rate, 10–20 s post-thallium | normalized thallium flux at 10 µM | 3,700 compounds, 23% hits;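 active = thallium flux slope more than 3 SD above or below the plate's solvent-only control mean, mostly below; inconclusive = the two repeat wells disagreed; inactive = no significant shift from solvent-only controls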
HEK293 Tl flux: thallium flux modulation in parental HEK cells, confirmation, counter-screen for KCC2 modulator project, cell-based, counterscreen 1; shares compounds with KCC2 mod; HEK293 parental cells, thallium flux FluoZin2, ouabain; baseline-ratio fluorescence slope, 10–20 s after thallium; thallium flux rate (normalised fluorescence) at 10 µM; 3,700 compounds, 46% hits;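 active = thallium flux rate significantly above the same plate's solvent-only control wells, beyond their mean plus 3 SD; inconclusive = the two replicate wells gave conflicting results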
KCC2 ouabain: KCC2 inhibitors and activators, ouabain retest, confirmation, HEK-KCC2 cells | shares compounds with KCC2 mod | HEK293-KCC2, thallium flux FluoZin2 fluorescence; bidirectional: low = inhibitor, high = activator | raw Tl+ flux slope (below DMSO = inhibition, above = activation) at 10 µM | 3,700 compounds, 48% hits;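 active = thallium flux slope beyond 3 SD from same-plate DMSO control mean in most replicates, usually higher, sometimes lower; inconclusive = repeat tests gave conflicting results; inactive = no significant difference from controls in most replicates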;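 also: slope of initial-normalized fluorescence between seconds 10 and 20 after thallium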
HEK counter2: native HEK Tl+ uptake effects, second counter-screen – HEK cells, counterscreen 2, counter-screen for KCC2 modulator project, confirmation; 3,700 compounds, 33% hits; shares compounds with KCC2 mod; thallium flux slope at 10 µM; HEK293 parental, thallium flux FluoZin-2 fluorescence slope;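 active = thallium flux slope above the same plate's solvent-control mean plus 3 SD in both duplicate wells; inconclusive = duplicate wells that disagreed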;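 also: run without ouabain in cells lacking the KCC2 cotransporter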
Large screens that a line does not name were inactive (follow-up assays come after a bar, where shown).

C/C(=N\Nc1ncc(Cl)cc1Cl)c1ccccn1	none
Cc1[nH]c(=O)[nH]c(=O)c1/C=C/C(=O)OCC(C)C	none (no result: ROMK primary)
CC(C)CCn1c(=S)[nH]c2ncccc2c1=O	KCC2 mod 50.6 (no result: ROMK primary) | KCC2 secondary 0.0116 | KCC2 bumet counter 0.08 | KCC2 sec2 0.0755 | HEK293 Tl flux 0.0666 | KCC2 ouabain 0.0727 | HEK counter2 0.0593
CCCc1nc2c(o1)CC(CC(C)SCC)CC2=O (stereo unspecified)	KCC2 mod 4.89 | KCC2 secondary inactive | KCC2 bumet counter inactive | KCC2 sec2 inconclusive | HEK293 Tl flux inactive | KCC2 ouabain inactive | HEK counter2 inactive
CC(C(=O)NC1CCCCC1)N1CCN(C)CC1 (stereo unspecified)	none (no result: RAM inhibit, ROMK primary)
COc1cccc(-c2nc(CS(=O)(=O)CC(=O)NCc3ccccc3)c(C)o2)c1	KCC2 mod -4.1 (no result: ROMK primary) | KCC2 secondary inactive | KCC2 bumet counter inactive | KCC2 sec2 inactive | HEK293 Tl flux inactive | KCC2 ouabain inconclusive | HEK counter2 inactive
COCCNC(=O)c1ccc(NS(C)(=O)=O)cc1	none
C=CCNC(=O)NC(=O)CSc1nc2cc([N+](=O)[O-])ccc2n1-c1cccc(C(F)(F)F)c1	KCC2 mod 7.61 | KCC2 secondary inactive | KCC2 bumet counter 0.0137 | KCC2 sec2 inactive | HEK293 Tl flux 0.0107 | KCC2 ouabain inconclusive | HEK counter2 inactive
Brc1cccc(-c2cnc3n2CCCCC3)c1	none (no result: S1P3 antag, KCC2 mod) | KCC2 secondary inactive | KCC2 bumet counter inactive | KCC2 sec2 inactive | HEK293 Tl flux inactive | KCC2 ouabain inactive | HEK counter2 inactive
NC(=O)C1CCCN(C(=S)Nc2cccc3ccccc23)C1 (stereo unspecified)	none (no result: ROMK primary)
O=C(NC(=S)Nc1cccc2ncccc12)c1ccco1	KCC2 mod 13 | KCC2 secondary inconclusive | KCC2 bumet counter 0.032 | KCC2 sec2 inconclusive | HEK293 Tl flux 0.021 | KCC2 ouabain 0.028 | HEK counter2 0.023
Fc1ccc(CNC(=S)Nc2ccc(Cl)cc2Cl)cc1	none (no result: ROMK primary)
C=CCN(CC=C)C(=S)NC(=O)/C=C/c1ccc(OC)cc1	KCC2 mod 74 | KCC2 secondary 0.01 | KCC2 bumet counter 0.14 | KCC2 sec2 0.096 | HEK293 Tl flux 0.11 | KCC2 ouabain 0.11 | HEK counter2 0.087
O=C(N/N=C/c1ccc2cccc(OCc3ccccc3)c2n1)c1ccc(Cl)cc1	KCC2 mod 4.9 (no result: S1P3 antag) | KCC2 secondary 0.0224 | KCC2 bumet counter 0.0482 | KCC2 sec2 inactive | HEK293 Tl flux 0.014 | KCC2 ouabain 0.0247 | HEK counter2 inconclusive
CCOC(=O)CNC(=O)C(CO)NC(=O)OCc1ccccc1 (stereo unspecified)	none (no result: ROMK primary)
COc1ccc(C(=O)Cn2nc(CNc3ccc(Br)cc3)[n+]3c2CCCCC3)cc1	none
COC(=O)c1ccc(NC(=S)NC(=O)c2c(-c3ccccc3)noc2C)cc1	KCC2 mod 17 (no result: RAM inhibit, ROMK primary) | KCC2 secondary inactive | KCC2 bumet counter 0.023 | KCC2 sec2 inactive | HEK293 Tl flux inconclusive | KCC2 ouabain 0.049 | HEK counter2 inactive
O=C(Nc1ccc(F)cc1F)NC1CCN(Cc2c(F)cccc2Cl)CC1	none (no result: RAM inhibit, ROMK primary)
Cc1ccc(Cn2c(=O)c3ccccc3n3nc(C)cc23)cc1	none
CCN1CCN(CCn2c(=S)[nH]c3ccccc3c2=O)CC1	none (no result: S1P3 antag, KCC2 mod)
CCN1CCN(C(c2ccccc2)c2nnnn2Cc2ccccc2)CC1 (stereo unspecified)	KCC2 mod -4.9 (no result: S1P3 antag) | KCC2 secondary inactive | KCC2 bumet counter inactive | KCC2 sec2 inactive | HEK293 Tl flux inactive | KCC2 ouabain inactive | HEK counter2 inactive
CC(=O)Nc1ccc(S(=O)(=O)Nc2nc3ccccc3nc2Nc2cccc(O)c2)cc1	none (no result: RAM inhibit, ROMK primary)
COC(=O)c1ccc2c(=O)n(Cc3ccc(C(=O)NC(C)C)cc3)c(=S)[nH]c2c1	none
COc1cc(C)c(S(=O)(=O)NC2CC(C)(C)NC(C)(C)C2)cc1C	none (no result: S1P3 antag, KCC2 mod)
O=C(Nc1ccc(S(=O)(=O)NC2=NCCCCC2)cc1)c1ccc(=O)[nH]c1	none
Cc1ccc(C)c(NC(=S)NNC(=O)c2sccc2C)c1	KCC2 mod 4.1 (no result: S1P3 antag) | KCC2 secondary inactive | KCC2 bumet counter 0.026 | KCC2 sec2 inactive | HEK293 Tl flux inconclusive | KCC2 ouabain 0.031 | HEK counter2 inactive
CCc1ccc(NC(=O)N(CCN2CCOCC2)Cc2ccc3c(c2)CCCN3CC)cc1	none (no result: S1P3 antag)
Cc1ccccc1Nc1nc(N)nc(CSc2nc3ccccc3s2)n1	none
COCc1nnc(NC(=O)CSc2ccccc2)s1	KCC2 mod -4.8 | KCC2 secondary inactive | KCC2 bumet counter inactive | KCC2 sec2 inactive | HEK293 Tl flux inactive | KCC2 ouabain inactive | HEK counter2 inactive
NNC(=O)c1cc2cc3ccccc3nc2s1	none
CC(Cc1cccs1)NC(=S)Nc1ccc(Cl)c(Cl)c1 (stereo unspecified)	KCC2 mod 6.7 (no result: ROMK primary) | KCC2 secondary inactive | KCC2 bumet counter 0.0191 | KCC2 sec2 inactive | HEK293 Tl flux 0.00843 | KCC2 ouabain 0.0207 | HEK counter2 inconclusive
